# USP28 block – inhibitors of human USP28 deubiquitinase; Q96RU2; purified USP28, Ub-rhodamine cleavage fluorescence, 30 min; inhibition, % at 25 µM; 3% of 47,000 active; AID 1645857
# USP10 inh – inhibitors of human USP10 deubiquitinase; AID 1645856; inhibition, % at 20 µM; 1.1% of 47,000 active; Q14694; purified USP10, Ub-rhodamine fluorescence, 60 min
# Target sequence (Q14694 whole entry, looked up): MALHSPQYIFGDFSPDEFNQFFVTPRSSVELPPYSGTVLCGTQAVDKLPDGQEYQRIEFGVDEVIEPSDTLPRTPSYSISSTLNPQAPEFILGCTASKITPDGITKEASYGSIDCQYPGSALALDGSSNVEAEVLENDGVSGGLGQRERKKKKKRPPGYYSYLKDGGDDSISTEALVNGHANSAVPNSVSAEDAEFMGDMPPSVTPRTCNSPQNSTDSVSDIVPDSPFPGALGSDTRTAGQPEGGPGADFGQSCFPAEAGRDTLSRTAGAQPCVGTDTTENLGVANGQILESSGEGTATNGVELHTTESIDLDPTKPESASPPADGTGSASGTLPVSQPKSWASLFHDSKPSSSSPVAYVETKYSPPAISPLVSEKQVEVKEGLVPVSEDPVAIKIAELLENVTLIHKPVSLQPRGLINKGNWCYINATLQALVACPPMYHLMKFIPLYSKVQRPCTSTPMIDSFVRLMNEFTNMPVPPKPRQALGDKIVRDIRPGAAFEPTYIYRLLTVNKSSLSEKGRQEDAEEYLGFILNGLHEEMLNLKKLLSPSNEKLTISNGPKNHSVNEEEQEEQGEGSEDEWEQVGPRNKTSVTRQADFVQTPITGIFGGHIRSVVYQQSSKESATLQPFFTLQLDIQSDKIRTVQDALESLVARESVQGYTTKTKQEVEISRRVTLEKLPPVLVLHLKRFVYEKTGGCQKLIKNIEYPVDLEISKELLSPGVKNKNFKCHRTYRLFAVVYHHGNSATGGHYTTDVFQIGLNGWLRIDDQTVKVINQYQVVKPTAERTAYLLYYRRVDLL
# USP30 inh – human USP30 deubiquitinase inhibition; purified USP30, Ub-rhodamine cleavage fluorescence; inhibition, % at 25 µM; 5.3% of 47,000 active; AID 1645860
# USP8 block – blocks human USP8 ubiquitin-rhodamine cleavage. P40818. 4.2% of 47,000 active. purified USP8, Ub-rhodamine cleavage fluorescence, 30 min. inhibition, % at 20 µM. AID 1645853
# USP17 inh – human USP17-like deubiquitinase inhibition; purified USP17, Ub-rhodamine cleavage fluorescence, 3 h; A8MUK1; inhibition, % at 50 µM; 6.5% of 47,000 active
# Numbers stand for hits; 0 = inactive; - = no result given. Hits are enriched below; roughly 13% of the tested compounds scored in any of these assays. No stated cut-off is given here; in the data, active means inhibition above about 30%; inactive means the rest.
SMILES,USP28 block,USP10 inh,USP30 inh,USP8 block,USP17 inh
Cc1ccc(Cn2c(C(=O)O)c(CNCCC3=CCCCC3)c3ccccc32)cc1,39,0,0,0,0
CCc1cc(C(=O)NC2CC2)nc2cc(-c3ccccn3)nn12,0,0,0,0,0
CCCc1noc(-c2ccc(-n3ncc(C(=O)N4CCCCC4)c3C)nc2)n1,0,0,38,0,0
O=C(Nc1cc(Cl)ccc1-n1cncn1)c1ccc(S(=O)(=O)N2CCCC2)cc1,0,0,65.6,0,0
Cc1cccc(N2CCN(C(=O)CCc3nnc(C(=O)Nc4ccccc4)s3)CC2C)c1 (stereo not drawn),0,0,0,0,0
COc1ccc(N(C)S(=O)(=O)c2cccc(C(=O)OC(C)C(=O)Nc3cccc(C(C)=O)c3)c2)cc1 (stereo not drawn),0,0,0,0,0
CCc1noc(-c2c(C)cc(C)n2CC(=O)NCc2ccc(Cl)cc2)n1,0,0,39,0,0
O=S(=O)(c1ccc(-c2ccco2)cc1)C1CCN(CCc2ccccn2)CC1,0,0,0,0,31
O=C(CCCSc1nc2ccccc2[nH]1)Nc1ccc(F)cc1,0,0,0,0,0
O=C(CN1C=NC2=NS(=O)(=O)c3ccccc3N21)Nc1cc(F)ccc1F,0,0,0,0,76
COc1ccc(-c2nc(-c3nnn(Cc4ccc(F)cc4)c3C)no2)c(OC)c1,40,0,66,60,34
Cc1ccc(-c2nnn(CC(=O)N(c3ccccc3C)C(C(=O)NC3CCCC3)c3ccncc3)n2)o1 (stereo not drawn),0,0,0,0,41
O=C(CC1C(=O)Oc2ccccc2N1C(=O)C1CC1)Nc1ccccc1 (stereo not drawn),0,0,0,0,0
CC1CCN(c2cc(-n3cnc(C(=O)N4CCCC(C)C4)c3)ncn2)CC1 (stereo not drawn),62,0,0,0,0
CN(C)c1nc2cc(C(=O)N3CCCC3)sc2n1-c1ccccc1,0,0,0,57,0
Cc1cc(Nc2nc3ccccc3nc2N2CCN(Cc3ccccc3)CC2)n(-c2ccccc2)n1,0,0,0,0,0
CCOc1ccc2[nH]c(=O)c(-c3nc4ccc(C)cn4c3NCc3ccccc3)cc2c1,32,31,0,0,49
COCCNC(=O)Cn1c(=O)n(Cc2ccc(C(=O)NCc3ccc(C)cc3)cc2)c(=O)c2ccccc21,84,0,90,0,77
Cc1ccc(CNC(=O)CCCn2c(=O)c3ccccc3n(CC(=O)Nc3cc(C)[nH]n3)c2=O)cc1,0,0,0,0,0
COc1cc(C2=NO[C@]3(C(=O)Nc4ccccc43)[C@H]2C(=O)c2ccccc2)ccc1OCC#N,0,0,0,0,0
Cc1cc(N2CCN(C(=O)C3CCCCC3)CC2)nc(N2CCOCC2)n1,0,0,0,0,0
COc1cccc(-c2nc(CC(=O)NCc3ccc(C(=O)O)cc3)cs2)c1OC,0,0,0,0,0
NC(=O)c1nc(-c2cccc(F)c2)nc2c1[nH]c(=O)n2C1CCCCC1,0,0,0,0,51
O=C(Nc1ccc2nc3n(c(=O)c2c1)CCCC3)c1ccc2c(c1)OCO2,0,0,0,0,0
N#C/C(=C\c1ccc(OCc2cccc(C(=O)O)c2)cc1)c1ccc(F)cc1,0,77,0,59,69
SMILES,USP28 block,USP10 inh,USP30 inh,USP8 block,USP17 inh
Cc1nnc2ccc(-c3ccc(NS(=O)(=O)c4ccccc4F)cc3)nn12,0,0,0,0,43
CC(=O)Nc1ccc(CCc2nc3ccc(C(=O)NC4CCCC4)cc3[nH]2)cc1,0,0,0,0,0
Cc1ccccc1NC(=NS(=O)(=O)c1ccccc1)c1ccc(Cl)cc1,44,0,0,0,0
CNc1nc(C2CCCCN2S(=O)(=O)c2ccc(F)cc2)nc2c1CCN(C(C)=O)C2 (stereo not drawn),0,0,0,0,0
O=C(CCc1ccc(S(=O)(=O)N2CCOCC2)cc1)Nc1ccc2c(c1)OCCO2,61.3,0,0,0,0
Cc1ccc2nc(CCc3ccc(NS(=O)(=O)c4cccc(Cl)c4)cc3)[nH]c2c1,37,0,0,0,0
Cc1ccc(C(=O)Nc2nnc3n2CCCS3)cc1,32,0,0,0,0
COc1ccc(C(CNC(=O)c2sccc2C)N2CCCCC2)cc1 (stereo not drawn),0,0,0,0,0
Cc1ccc(S(=O)(=O)NCCn2ccc3ccccc32)cc1,0,0,0,0,0
CC(=O)Nc1ccc(C(=O)NCc2ccccc2F)c(N2CCCCC2)c1,37,0,0,0,0
CCOc1ccc(S(=O)(=O)NCc2ccccc2Cl)c2ccccc12,0,0,45,30,32
Cc1cccc(-n2nnc3c(=O)n(CC(=O)Nc4ccc5c(c4)OCCO5)cnc32)c1,0,0,0,0,0
CCN(Cc1ccc2c(c1)OCO2)C(=O)Cn1cnc2c(cnn2-c2ccccc2)c1=O,0,0,0,0,0
COc1ccc(C(=O)NCCn2cnc3ccccc32)cc1,0,0,0,0,0
Cc1noc(C)c1COc1cccc(C(=O)Nc2cc(Cl)ccc2-n2cncn2)c1,52.1,0,0,0,38.1
CN(C(=O)CSc1nnc(-c2cc3ccccc3n2C)o1)c1ccccc1,0,0,52,0,0
Cc1nccn1CCc1nc2cc(NC(=O)c3ccccc3)ccc2n1C,0,0,0,0,0
O=C(COc1ccc2ccccc2c1)Nc1ccc2c(c1)CCC2,0,0,0,0,0
CC1CCN(c2nc(F)c3c(c2F)S(=O)(=O)CCN3Cc2ccccc2)CC1,0,0,0,92,48
CCc1ccc(NC(=O)Cn2c(=O)n(-c3ccc(CC(=O)NCc4ccco4)cc3)c(=O)c3ccccc32)cc1,0,0,0,0,47
CCN(C(=O)c1cccc(-c2noc(C)n2)c1)c1ccccc1,-,0,-,0,0
Cc1ccc(CNC(=O)CCCn2c(=O)c3sccc3n(CC(=O)Nc3cc(Cl)ccc3C)c2=O)cc1,55,0,0,0,74
O=C(Nc1ccc(F)cc1F)c1ccc(-c2nc(-c3ccc(F)cc3)cs2)cc1,0,0,0,0,0
Cc1cc(-c2cc(CC3CCN(C(=O)C(C)(C)C)CC3)ncn2)n[nH]1,0,0,0,0,0
COc1c2c(cc3c1C(c1nnnn1-c1ccccc1F)N(C)CC3)OCO2 (stereo not drawn),0,0,0,0,-
SMILES,USP28 block,USP10 inh,USP30 inh,USP8 block,USP17 inh
COc1ccc(C(=O)N(O)c2ccccc2)cc1,0,0,0,78,0
O=c1[nH]c(C2CCN(S(=O)(=O)c3ccccc3)CC2)nc2c1nnn2Cc1c(Cl)cccc1Cl,0,32,39,0,0
COc1ccccc1Cc1nc(-c2cn(-c3cccc(F)c3)nn2)no1,0,0,34,0,0
COCCCNC(=O)c1ccc(Cn2c(=O)c3ccccc3n(CC(=O)NC3CCCCC3)c2=O)cc1,0,0,46,0,62
Cc1cccc(C(=O)N2CCc3cc(-c4nc(NC(=O)CNc5ccccc5)sc4C)ccc32)c1,0,0,0,57,60
CC(C)(C)C(=O)N1CCCC(c2nn(CCOc3ccccc3)c3nccnc23)C1 (stereo not drawn),0,0,0,0,0
Cc1nc2ccn(Cc3cccnc3)c(=O)c2cc1C(=O)NCCC(C)C,0,0,0,0,0
COc1ccccc1CN1CCC(c2nn(C)c3nccnc23)CC1,0,0,0,0,0
COc1cccc(NC(=O)CCC(=O)N2CCSc3ccccc32)c1,35,0,0,0,0
N#Cc1ccc(-c2nc(-c3cn(Cc4cccc(F)c4)nn3)no2)cc1,0,0,0,0,36

# Screening data as filed in PubChem.
